From the supplement of paper PMC10981050
Several values for one entry are separate records, joined by “and”; a condition that tells them apart may be missing. Equal entries are not always repeated. Structures can show the parent of a compound that is named as a salt.

How the values were obtained:
Test in all cases: cell viability relative to vehicle control; higher = less cytotoxic
Settings in all cases: 10 µM
K562 = tested on: K562
In short: (§1)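 CRISPR-edited SRSF2 P95 mutant and isogenic wild-type clones of four leukaemia lines were screened against Selleck bioactive, kinase and epigenetic probe libraries, with identity-inconsistent compounds removed. Compounds were acoustically dispensed into 384-well plates at a single 10 µM dose, with 2000 cells in 50 µL medium per well. After 48 h, supernatant was removed and CellTiter-Glo luminescence was read. Viability was expressed as percent of the on-plate DMSO vehicle control, analysed in Genedata Screener.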

MARIMO = tested on: MARIMO
In short: as §1

MOLM14 = tested on: MOLM14
In short: as §1

OCI-AML2 = tested on: OCI-AML2
In short: as §1

Compound	cell viability (K562; SRSF2 genotype: SRSF2 P95H/wt)	cell viability (K562; SRSF2 genotype: SRSF2 wt/wt)	cell viability (MARIMO; SRSF2 genotype: SRSF2 P95H/wt)	cell viability (MARIMO; SRSF2 genotype: SRSF2 wt/wt)	cell viability (MOLM14; SRSF2 genotype: SRSF2 P95H/wt)	cell viability (MOLM14; SRSF2 genotype: SRSF2 wt/wt)	cell viability (OCI-AML2; SRSF2 genotype: P95H/wt)	cell viability (OCI-AML2; SRSF2 genotype: wt/wt)
O=C(c1ccc(OCCCc2c[nH]cn2)cc1)C1CC1 [Ciproxifan Maleate]	89.3% and 91.3%	87.7%	85.2%	90.4%	95.9%	93.9%	71.8%	83.4%
O=C(O)CCCCC(CCSCc1ccccc1)SCc1ccccc1 (stereo unspecified)	106% and 104%	100%	99.6%	111%	100%	103%	94.6%	112%
CN1c2ccccc2C(=O)Nc2cnc(Nc3ccc(N4CCC(O)CC4)cc3)nc21	16.4% and 22.1%	15.7%	69.5%	83.9%	57.2%	39.6%	51%	49.3%
O=c1[nH]c(=O)n([C@H]2C[C@H](O)[C@@H](CO)O2)cc1C(F)(F)F [Trifluridine (Viroptic)]	85.4% and 99.2%	85.7%	48.5%	52.3%	52.7%	18.8%	21.6%	26.8%
O=C(NC[C@H]1CN(c2ccc(N3CCOCC3=O)cc2)C(=O)O1)c1ccc(Cl)s1 [Rivaroxaban (Xarelto)]	87.3% and 85.4%	92.3%	92.5%	91.3%	96.8%	97.1%	90.8%	85.8%
Cc1nccn1CCC(C(N)=O)(c1ccccc1)c1ccccc1 [Imidafenacin]	94.5% and 91.6%	105%	87.6%	91.8%	99.2%	101%	90.8%	102%
O=C(O)C1=C(CSc2nnnn2CS(=O)(=O)O)CS[C@@H]2[C@H](NC(=O)[C@H](O)c3ccccc3)C(=O)N12 [Cefonicid sodium]	103%	102%	97.2%	108%	96.3%	105%	103%	113%
OC1CCC(Nc2ncc3nc(Nc4c(F)cc(F)cc4F)n([C@H]4CCOC4)c3n2)CC1 (stereo partly specified) [Tanzisertib(CC-930)]	101% and 111%	114%	116%	103%	91.8%	109%	117%	122%
O=C(C=Cc1ccccc1)NC(NC(=S)Nc1ccc(Cl)cc1)C(Cl)(Cl)Cl (stereo unspecified)	81.5% and 86.5%	86.9%	102%	104%	90.4%	96%	99.1%	100%
CC(C)=CCC[C@](C)(O[C@@H]1O[C@H](CO)[C@@H](O)[C@H](O)[C@H]1O)[C@H]1CC[C@]2(C)[C@@H]1[C@H](O)C[C@@H]1[C@@]3(C)CC[C@H](O)C(C)(C)[C@@H]3[C@@H](O[C@@H]3O[C@H](CO)[C@@H](O)[C@H](O)[C@H]3O)C[C@]12C [Ginsenoside Rg1]	95.2% and 91.8%	101%	96.7%	94.4%	97.5%	98.4%	99.5%	104%
COc1ccc(CCc2nc3cc(-c4c(C)noc4C)ccc3n2C[C@H](C)N2CCOCC2)cc1Cl	80.9% and 86.9%	73.8%	76.9%	70.5%	47.4%	42.5%	45.7%	60.6%
C/C=C/C=C/C(=O)O [Sorbic acid]	92.4% and 92.8%	92.6%	90.7%	99.1%	99.3%	101%	106%	106%
COC(=O)CC1CC(c2ccc(O)cc2)=NO1 (stereo unspecified)	113% and 102%	104%	102%	112%	77.1%	102%	104%	103%
COc1ccnc2[nH]cc(C(=O)C(=O)N3CCN(C(=O)c4ccccc4)C[C@H]3C)c12	93.7% and 90.7%	84.5%	90%	99.2%	95.6%	90.3%	82.2%	86.4%
N#Cc1cnc(Nc2cc(NC[C@H]3CNCCO3)c(C(F)(F)F)cn2)cn1	19% and 24.2%	13.3%	44.5%	54.4%	16.4%	10.3%	14.5%	14.1%
NNC(=O)c1ccncc1.Nc1ccc(C(=O)O)c(O)c1 [pasiniazid]	109% and 113%	114%	106%	106%	101%	108%	119%	93.9%
O=c1c2ccccc2nc2n1CCc1c-2[nH]c2ccccc12 [Rutaecarpine (Rutecarpine)]	103%	103%	98.5%	106%	101%	103%	95.5%	104%
CCNC(=O)[C@@H]1CCCN1C(=O)[C@H](CCCN=C(N)N)NC(=O)[C@H](CC(C)C)NC(=O)[C@@H](CC(C)C)NC(=O)[C@H](Cc1ccc(O)cc1)NC(=O)[C@H](CO)NC(=O)[C@H](Cc1c[nH]c2ccccc12)NC(=O)[C@H](Cc1cnc[nH]1)NC(=O)[C@@H]1CCC(=O)N1 [S3718 Leuprolide Acetate.cdx]	104% and 107%	102%	110%	112%	103%	105%	102%	108%
C=C(C)[C@@H]1CC[C@]2(C(=O)O)CC[C@]3(C)[C@H](CC[C@@H]4[C@@]5(C)CC[C@H](OC(=O)CC(C)(C)C(=O)O)C(C)(C)[C@@H]5CC[C@]43C)[C@@H]12 [Bevirimat]	102% and 101%	99.7%	107%	107%	106%	103%	97%	108%
Cc1cc(C)cc(Oc2ccc(CNC(=O)[C@H](C)N)cc2C)c1	85.9% and 95.5%	93.9%	86.5%	87.8%	78.1%	94.3%	75.5%	83.3%
C[C@H](NC(=O)c1c(N)nn2cccnc12)c1cc2cccc(C#Cc3cnn(C)c3)c2c(=O)n1-c1ccccc1	88.3% and 88.5%	94.3%	71%	63.4%	54.3%	57.1%	32.2%	41.6%

Compound	cell viability (K562; SRSF2 genotype: SRSF2 P95H/wt)	cell viability (K562; SRSF2 genotype: SRSF2 wt/wt)	cell viability (MARIMO; SRSF2 genotype: SRSF2 P95H/wt)	cell viability (MARIMO; SRSF2 genotype: SRSF2 wt/wt)	cell viability (MOLM14; SRSF2 genotype: SRSF2 P95H/wt)	cell viability (MOLM14; SRSF2 genotype: SRSF2 wt/wt)	cell viability (OCI-AML2; SRSF2 genotype: P95H/wt)	cell viability (OCI-AML2; SRSF2 genotype: wt/wt)
Nc1ccc(Cl)cc1C(=O)C(F)(F)F [4-Chloro-2-(trifluoroacetyl)aniline hydrochl]	106% and 98.3%	112%	101%	99.5%	105%	109%	105%	115%
O=C(NC(Cc1cc(=O)[nH]c2ccccc12)C(=O)O)c1ccc(Cl)cc1 (stereo unspecified) [Rebamipide]	99.4% and 101%	96.4%	96.9%	100%	104%	101%	94.8%	102%
C[N+]12CCc3cc4c(cc3C1(O)Cc1ccc3c(c1C2)OCO3)OCO4 (stereo unspecified) [Hydroprotopine]	94.4% and 93.5%	89.5%	84.6%	91.9%	91.2%	98.8%	96.3%	99%
N#Cc1ccc2ncnc(NCCc3ccccc3)c2c1 [Senexin A]	85% and 87.1%	92.4%	91.8%	94%	77.1%	95.1%	58.2%	63%
CCOC(=O)OC(C)OC1=C(C(=O)Nc2ccccn2)N(C)S(=O)(=O)c2ccccc21 (stereo unspecified) [Ampiroxicam]	96.8% and 104%	92.4%	101%	95.9%	93%	95.9%	104%	96%
CCCCNc1ccc(C(=O)OCCN(C)C)cc1 [Tetracaine hydrochloride (Pontocaine)]	99.3% and 87.2%	90.7%	93.4%	105%	92.2%	96.2%	94%	98.4%
Nc1nc(=O)[nH]cc1F [Flucytosine (Ancobon)]	102% and 98.9%	102%	103%	105%	95.9%	102%	105%	109%
Cc1cc(C)c(CN2CCc3c(Cl)cc(-c4c(C)noc4C)c(Cl)c3C2=O)c(=O)[nH]1	78.7% and 87.1%	87.5%	74.8%	65.4%	77.6%	79.8%	77.4%	86.5%
COc1cc(N2CCN(C)CC2)ccc1Nc1ncc2c(n1)N(C)c1ccccc1C(=O)N2	83.4% and 82.7%	78.9%	97.7%	90.1%	78.1%	91.3%	83.3%	73.2%
Cc1n[nH]c2ncc(C(=O)N3CCC[C@H]3c3ccc(Cl)cc3)cc12	101% and 98.5%	99.8%	101%	128%	88.8%	105%	91.4%	92.8%
CN(C)c1ccc(C(=O)NCCCCCCC(=O)NO)cc1	1.52% and 16.7%	6.13%	6.98%	14.2%	1.22%	0.66%	2.92%	6.46%
COc1nc2ccc(Br)cc2cc1[C@@H](c1ccccc1)[C@@](O)(CCN(C)C)c1cccc2ccccc12 [Bedaquiline fumarate]	55% and 58.7%	74.9%	63.9%	55.5%	41.6%	54.7%	24.1%	21.3%
O=c1ccc2ccc(O)cc2[nH]1 [7-Hydroxycarbostyril]	95.8% and 92.9%	101%	95.4%	101%	95%	101%	91.2%	107%
C[C@@]1(F)[C@H](O)[C@@H](CO)O[C@H]1n1ccc(=O)[nH]c1=O [2'-deoxy-2'-fluoro-2'-C-methyluridine]	93.6% and 89.6%	89.8%	87.2%	101%	87.2%	91.3%	86.6%	104%
CN(C)CCC(c1ccc(Br)cc1)c1ccccn1 (stereo unspecified) [Brompheniramine hydrogen maleate]	95.3% and 97.4%	91.3%	86.2%	90.7%	101%	98.8%	112%	109%
COc1ccc(CCNCc2ccc(OCc3ccc(Cl)nc3)c(OC)c2)cc1OC	85.6% and 95.4%	89.8%	87.4%	95.2%	91.9%	99.9%	91.4%	83.5%
OCCOCCN1CCN(C(c2ccccc2)c2ccc(Cl)cc2)CC1 (stereo unspecified) [Hydroxyzine 2HCl]	90.8% and 99.8%	96.4%	85.2%	88.6%	86.6%	95%	95.4%	86.1%
COc1ccc2[nH]c([S@@+]([O-])Cc3ncc(C)c(OC)c3C)nc2c1 [NEXIUM (esomeprazole magnesium)]	101% and 97.4%	104%	97%	107%	92%	98.6%	90.5%	94.8%
Cc1ccc(S(=O)(=O)Cc2nc(-c3ccc(C(=O)NCc4cccnc4)cc3)oc2C)cc1	30% and 20.2%	26%	21.2%	37.2%	12.1%	2%	5.44%	5.6%
CC(=O)CCc1ccc(OC(C)=O)cc1 [Pherocon (4-(4-Acetoxyphenyl)-2-butanone)]	111% and 109%	119%	103%	107%	109%	108%	119%	116%
FC(F)(F)Oc1ccc(-c2ccc3nnc(C(F)(F)F)n3c2)cc1	91% and 96.6%	102%	95.7%	97.8%	95.2%	112%	89%	94.4%
